In the library only some 3% were active in any assay of this set; here they are far more common.
Vif inh: HIV Vif inhibition | HEK293T cells, Vif self-association by quenched fluorescence, imaging, 24 h | inhibition, % at 7.49 µM | 340,000 tested, 0.35% active; in the data active = inhibition above about 50%, passing the limit was not always enough; inconclusive = no clear call, values can overlap the other calls; inactive = below about 31%
PfHsp90 yeast 2: growth inhibition of yeast expressing Plasmodium Hsp90; S. cerevisiae expressing PfHsp90, BacTiter-Glo ATP, 48 h; yeast lacking PDR1 and PDR3 efflux regulators; inhibition, % at 9.4 µM; 310,000 tested, 0.32% active; AID 504621;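 active = every replicate shows inhibition above about 80%, whatever the replicate mean, limit read from the data; inconclusive = mean inhibition reaches the set limit but some replicate falls short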;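 note: 0% = DMSO neutral controls and 100% = 20 µM radicicol positive controls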
MITF TRPM1 HTS: MITF TRPM1 promoter activation in melanoma cells; SK-MEL-5 TRPM1-promoter luciferase, 24 h; % of positive control, neutral wells = 0; activation, % at 12.5 µM; 300,000 tested, 0.75% active;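 active = mean activation of at least 80% with every replicate also reaching 80%; inconclusive = mean reaches 80% but some replicate falls short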;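 note: 0% = neutral control wells and 100% = parthenolide positive control wells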
Wnt bcat act: Wnt/beta-catenin pathway activation; Wnt/beta-catenin reporter cell assay, activator, plate reader; activation, % at 9.35 µM; 300,000 tested, 1.2% active; in the data active = activation above about 30%, passing the limit was not always enough; inconclusive = no clear call, values can overlap the other calls;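 note: 0% = neutral control wells and 100% = positive control wells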
N-glyco inh: N-linked glycosylation inhibition | D54 ERlucT glycosylation luciferase reporter, 24 h; percent of 100 nM tunicamycin response | 360,000 tested, 0.23% active | AID 588692 | reporter increase, % at 12.5 µM;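 active = mean luciferase reporter signal, scaled so untreated is 0 and the glycosylation-blocking control 100, at or above a set limit in every replicate; inconclusive = mean reaches the limit but not every replicate does; inactive = mean below the limit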;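 note: luciferase carries N-glycosylation sites so blocking glycosylation raises the light; 0% = median of neutral control wells and 100% = median of 100 nM tunicamycin wells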
esBAF inh: blocks esBAF chromatin remodeling in mouse ES cells; Bmi1-luciferase knock-in reporter, 24 h; 100% = twice the neutral-well signal; reporter increase, % at 12.5 µM; 350,000 tested, 2% active; in the data active = activation above about 40%; inconclusive = no clear call, values can overlap the other calls;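 note: 0% = median of the plate's neutral control wells and 100% = double that signal; a rise in the Bmi1 reporter signal indicates esBAF inhibition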
* hit, by the source's call; i = inactive; ? = inconclusive; . = not tested or not shown.

SMILES	Vif inh	PfHsp90 yeast 2	MITF TRPM1 HTS	Wnt bcat act	N-glyco inh	esBAF inh
COc1cccc(N)c1	.	.	.	-1	.	.
O=C(Nc1ccccc1)C1=C[C@@H](c2ccc3c(c2)OCO3)C[C@@H](OCCCCO)O1	-2	5	73	22	0	67*
c1ccc(-n2ncc3c(N4CCC5(CC4)OCCO5)ncnc32)cc1	.	8	93*	.	2	55*
COc1ccc(OC)c2sc(N3CCCCC3)nc12	-2	.	.	24	0	46*
Clc1ccccc1CSc1cc2c(nn1)-c1ccccc1CC2	-16	18	58	.	-2	88*
O=C(Nc1ccccc1F)c1ccc(CSc2ncccn2)cc1	8	18	76	11	-4	62*
CC1=C(C)CS(=O)N(S(=O)(=O)c2ccccc2)C1 (stereo not drawn)	14	26	1	.	5	-3
O=C(c1ccc(NS(=O)(=O)c2ccc3[nH]c(=O)[nH]c3c2)cc1)N1CCCC(C(F)(F)F)C1 (stereo not drawn)	-5	-14	5	2	0	.
Nc1c(-c2ccc(Cl)cc2)nnn1-c1ccccc1	-12	0	.	67*	1	79*
CCO[C@@H]1OC(C(=O)N2CCN(Cc3ccccc3)CC2)=C[C@H](c2cn(C(C)=O)c3ccccc23)[C@H]1CCCO	-3	2	6	-1	1	6
Cc1ccc2nc(CN(C)C(=O)[C@H]3O[C@@H](n4cnc(C(N)=O)n4)[C@H](O)[C@@H]3O)[nH]c2c1	.	.	.	-1	.	.
Cc1onc(-c2ccccc2)c1C(=O)N1CCN(c2ncccc2C(F)(F)F)CC1	-11	4	-9	0	0	3
O=C(O)c1ccc(-c2cccc([N+](=O)[O-])c2)o1	-3	-5	10	0	1	.
N#C[C@@H]1[C@@H](c2ccc(C#Cc3cccc(F)c3)cc2)[C@@H](CO)N1C(=O)C1CCCC1	.	.	.	.	.	50*
CC(C)CC(=O)NC(=S)Nc1ccccn1	4	-7	11	3	1	5
COc1cc(OC)cc(N2C(=O)CC(N3CCC(C(=O)N4CCCCC4)CC3)C2=O)c1 (stereo not drawn)	12	82*	-6	-2	0	-2
OC1c2cc(Br)ccc2N=C2CCCN21 (stereo not drawn)	-10	-7	-4	2	14	24
COc1cccc(/C=N/NC(=O)c2cnn(-c3ccccc3)c2N)c1	5	4	50	8	-4	60*
O=C(CN1C(=O)NC2(CCCCCC2)C1=O)c1ccc(F)cc1	-4	-23	21	4	-2	6
Cc1ccc(C)n1-c1ccc(-c2ccn[nH]2)cc1	5	-4	8	2	11	1
CN1/C(=C/C=N/NC(=O)c2ccc([N+](=O)[O-])cc2)C(C)(C)c2ccccc21	4	12	12	-3	2	.
COc1ccccc1CNS(=O)(=O)c1cccc(S(=O)(=O)N2CCOCC2)c1	4	-10	-17	-3	0	.
CC(=O)Nc1sc2c(c1-c1nc3ccccc3s1)CN(C(C)C)CC2	-14	-6	-62	58*	-15	-82
Fc1cccc(F)c1CSc1nc2ccccc2[nH]1	-16	-15	71	.	-10	42*
OC[C@@H]1CN(Cc2ccccc2)C[C@H](n2cnc3c(Nc4ccccc4)ncnc32)O1	-10	.	.	-3	2	2
SMILES	Vif inh	PfHsp90 yeast 2	MITF TRPM1 HTS	Wnt bcat act	N-glyco inh	esBAF inh
Cc1cccc(OCC(=O)Nc2ccc3c(c2)OCO3)c1C	6	-7	.	10	-1	12
O=C(O)c1cccc(N/N=C/c2cc(Br)cc(Br)c2O)c1	0	110*	21	.	2	77*
COc1ccc(NC(=O)/C=C/c2ccco2)cn1	14	-5	118*	?	0	44*
Cc1ccc(OCC(=O)Nc2ccc(Cl)cc2)c(-n2nc3ccccc3n2)c1	-5	-10	2	.	-4	-5
O=C(NNC(=S)Nc1cccc(Cl)c1)c1ccccc1	-4	-21	33	17	0	?
Cc1nc2ncccn2c1-c1csc(Nc2ccccc2)n1	-2	23	-5	-1	9	.
O=C1CC(c2ccc(O)cc2)Oc2ccccc21 (stereo not drawn)	-8	7	83*	-2	-2	24
COCCn1c(C)cc(C(=O)CSc2ccc3ccccc3n2)c1C	-8	-22	87*	.	-3	8
Cc1cc(Oc2ccc(C)c(Cl)c2)nc(SCC(=O)c2ccccc2)n1	7	-17	10	-3	-4	.
COc1ccc(/C=C(/NC(=O)c2ccccc2Cl)C(=O)O)cc1	-7	0	2	47*	0	.
COc1ccc2nc3ccccc3nc2c1NC(=O)c1ccc(Cl)cc1	106*	-43	-13	.	10	0
COc1ccc(NC(=O)Nc2ccc3c(c2)CCC3)cc1OC	5	-6	21	2	0	.
Cn1cnc(S(=O)(=O)N2CCCCN3[C@@H](CO)[C@@H](c4ccc(-c5cccc(F)c5)cc4)[C@@H]3C2)c1	.	.	.	.	.	-5
COc1cc(NC(C(=O)Nc2cccc(C(C)=O)c2)c2ccccc2)cc(OC)c1OC (stereo not drawn)	8	9	-7	.	27*	.
O=C(Cc1c(Cl)cccc1Cl)NCCc1ccc(Cl)cc1	-7	-1	-3	.	-3	6
Cc1ccc(NC(=O)c2cnn(-c3ccccc3)c2C)c(C)c1	-3	7	68	45*	-4	40
Cc1cc(C(=O)CSc2nc3ccccc3[nH]2)c(C)n1C	-6	17	70	62*	-11	.
CCCc1ccc2oc(C(=O)N(C)Cc3ccn[nH]3)c(C)c2c1	-2	-29	44	7	0	75*
Cc1cccc(/C=N/Nc2nncc3ccccc23)c1	-5	-6	67	6	-16	-11
O=C(CCSc1ccc(Cl)cc1)NC12CC3CC(CC(C3)C1)C2	-14	-5	.	14	-2	50*
O=c1[nH]c2ccccc2cc1-c1nnn(-c2ccc(F)cc2)n1	-2	2	76	?	4	79*
c1ccc2oc(-c3ccc4nc[nH]c4c3)nc2c1	1	-1	98*	.	-5	47*
c1ccc(Cn2c(-c3ccco3)nc3nc4ccccc4nc32)cc1	4	-4	90*	38*	-3	.
COc1ccc(-c2noc(-c3ccc(Cl)cc3[N+](=O)[O-])n2)cc1OC	-2	-35	71	21	2	.
CN1CCN(c2ccc(S(=O)(=O)N3CCCCC3)cn2)CC1	-3	-12	-2	.	1	.
Cc1ccc(/C(N)=N/OC(=O)c2ccco2)cc1	-2	.	.	?	-17	-25
Cc1noc(C)c1S(=O)(=O)N(C)C[C@H]1Oc2ccc(N(C)C)cc2CC(=O)N([C@@H](C)CO)C[C@@H]1C	.	.	.	.	.	2
CC(C)C(NC=C1C(=O)OC(C)(C)OC1=O)C(=O)O (stereo not drawn)	-7	3	1	-1	2	-7
CN(C)c1ccc(/C=N/Nc2nc3ccccc3o2)cc1	0	21	-9	27	-19	-66
NC(=O)NC(=O)CSc1ccccc1	0	.	5	-2	2	.

Compound activity from PubChem.
